The structures appear in SMILES notation. Several values for one entry are separate records, joined by “and”; a condition that tells them apart may be missing. Identical values can stand only once. The campaign covered roughly 290,000 compounds. About 4,200 (1.4%) were called active.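 How the source made its calls: active means binding response more than 3 SD above or below the average of its plate-row segment, actives on both sides; inconclusive means wells at one plate position flagged as instrument error; inactive means the rest.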 The entries come from a sample that favours actives as a whole. A structure can be active in one record and inactive in another.

Binding response (% of control) data for 96 molecules are collected here from PubChem BioAssay AID1529 (NMMLSC, 2009).

The target in the assay is Mitogen-activated protein kinase kinase kinase 3 (Homo sapiens) (UniProt Q99759). In words: modulators of MEKK3-MEK5 PB1 binding, primary screen, biochemical, wildtype MEKK3, multiplex bead flow cytometry, Alexa488-MEK5 (AID 1529).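 Further: Alexa488 bead fluorescence after subtracting the streptavidin-only scavenger bead signal.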 Particulars: bead-based flow cytometry, Alexa488-MEK5 binding to MEKK3; at 10 µM; actives lie on both sides; 0 = blocked by unlabeled MEK5, 100 = vehicle. (In general: A flow cytometer gives signals particle by particle.)
Mitogen-activated protein kinase kinase kinase 3 (Homo sapiens), sequence (Q99759 whole entry, looked up): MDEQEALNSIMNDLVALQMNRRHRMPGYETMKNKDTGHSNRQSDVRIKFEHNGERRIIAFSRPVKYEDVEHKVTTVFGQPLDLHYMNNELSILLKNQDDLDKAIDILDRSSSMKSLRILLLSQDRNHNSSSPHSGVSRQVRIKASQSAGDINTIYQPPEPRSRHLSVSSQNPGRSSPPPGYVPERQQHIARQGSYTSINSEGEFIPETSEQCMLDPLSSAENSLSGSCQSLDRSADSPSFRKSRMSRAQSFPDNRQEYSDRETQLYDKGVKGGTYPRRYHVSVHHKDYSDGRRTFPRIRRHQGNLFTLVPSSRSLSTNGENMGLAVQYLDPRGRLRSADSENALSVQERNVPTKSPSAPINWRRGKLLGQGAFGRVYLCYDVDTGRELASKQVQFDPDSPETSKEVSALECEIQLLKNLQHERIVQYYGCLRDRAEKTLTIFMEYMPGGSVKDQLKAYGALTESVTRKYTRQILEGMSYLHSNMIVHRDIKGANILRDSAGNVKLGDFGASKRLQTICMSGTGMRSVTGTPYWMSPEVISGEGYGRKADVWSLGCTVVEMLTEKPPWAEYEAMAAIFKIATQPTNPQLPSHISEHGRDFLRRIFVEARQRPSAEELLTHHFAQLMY
`C#CC(C)(C)NC(=O)CSc1nc2c(c(=O)n(C)c(=O)n2C)n1CCCC`: the binding response (% of control) was 108% (inactive).
In the case of `CC(=O)NCCNC(=O)c1cc(-c2cccc3ccccc23)nc2ccccc12`, the binding response (% of control) is 102% (inactive).
As for `COc1cc(S(=O)(=O)Nc2ncn[nH]2)ccc1Cl`, the binding response (% of control) is 102% (inactive).
Turning to `Cn1nccc1C(=O)NC1CCCc2c1cnn2-c1ccccc1F` (stereo unspecified), the binding response (% of control) is 101% (inactive).
Regarding `COc1ccccc1Nc1ncc(C(C)=O)c(C)n1`, the binding response (% of control) is 104% (inactive).
With `COC(C[C@@H](O)C[C@@H](O)[C@H](C)OCc1ccccc1)OC`, the binding response (% of control) was 101% (inactive).
With `COc1ccc(CCn2c(NCCCN3CCOCC3)nc3c2c(=O)[nH]c(=O)n3C)cc1`, the binding response (% of control) was 101% (inactive).
Turning to `Cc1cc(Cl)ccc1OCc1nc(-c2ccncc2)no1`, the binding response (% of control) is 73% [inhibitor] (active).
The value for `CCC(Cc1ccccc1)NC(=O)C1CCCCC1` (stereo unspecified) was 101% (inactive); that for `C/C(=N\NC(=O)c1ccccc1F)c1ccccn1` was 106% (inactive).
As for `O=C(CCN1CCN(C/C=C/c2ccccc2)CC1)Nc1ccccc1Cl`, the binding response (% of control) is 104% (inactive).
As for `CCOc1ccc(CN2CCN(Cc3c[nH]c4ccccc34)CC2)cc1`, the figure is 99% (inactive).
Turning to `CC(C)CN(Cc1c(O)ccc2c(=O)c(-c3ccccc3)coc12)CC(C)C`, the binding response (% of control) was 102% (inactive).
The value for `COC(=O)c1c(NC(=O)c2ccccc2F)sc2c1C(C(=O)OC)CC2` (stereo unspecified) was 98% (inactive); that for `COC(=O)c1ccc(C(=O)OC)c(NC(=S)N2CCN(c3ccc(F)cc3)CC2)c1` was 97% (inactive); that for `COc1cc(CC(=O)N/N=C/c2ccccc2)c([N+](=O)[O-])cc1OC` was 134% (active).
On to `CCC(C)(C)NC(=O)C1c2ccccc2Oc2ccccc21`, for which the binding response (% of control) is 99% (inactive).
As for `CCC(C)[C@H](NC(=O)N1c2ccccc2NC(=O)[C@@H]1C(C)C)C(=O)N[C@@H](Cc1ccccc1)C(=O)O` (stereo partly specified), the figure is 101% (inactive); as for `CCCOc1ccc(Cl)cc1Nc1nc(NCCO)nc(N2CCCC2)n1`, 108% (inactive); as for `COc1ccc(C(=O)NCc2nnc(SCCOc3ccccc3)n2C)cc1`, 102% (inactive).
On to `CCOC(=O)/C(C#N)=C/c1ccc(OCC(=O)Nc2ccccc2)c(OC)c1`, for which the binding response (% of control) was 27% [inhibitor] (active).
On to `CCOC(=O)CN(C)S(=O)(=O)c1ccc(-c2cc(C(=O)OC)sc2C(F)(F)F)cc1`, for which the binding response (% of control) was 129% (active).
As for `COc1ccc(S(=O)(=O)N2CCOCC2)cc1C(=O)NC1CCCCC1`, the binding response (% of control) is 103% (inactive).
As for `COC(=O)c1cc(NC(=O)c2cccnc2)ccc1N1CCOCC1`, the figure is 102% (inactive); as for `COCc1cc(C)nc2sc(C(=O)NC3CCCCC3)c(N)c12`, 101% (inactive).
The value for `CCCN1CCn2c3c(c4cc(Br)ccc42)CCCC31` (stereo unspecified) was 96% (inactive).
As for `CCN1CCN(CCCCOc2ccccc2F)CC1`, the figure is 100% (inactive); as for `Cn1c(=O)c2c(nc(N/N=C/c3cccs3)n2Cc2ccc(Br)cc2)n(C)c1=O`, 131% (active); as for `Cc1ccc(-c2nnc(CN3CCN(C)CC3)o2)cc1`, 112% (inactive).
Take `Cc1cc(=O)oc2c3c(cc(OCC(=O)N[C@H](C(=O)O)c4ccccc4)c12)OC(C)(C)CC3`: the binding response (% of control) was 97% (inactive).
As for `C#CCOCCOCCOCCNc1nc(N2CCN(C(=O)C([C@@H](C)CC)n3cc(C(N)COC(=O)C(F)(F)F)nn3)CC2)nc(N2CCN(C(=O)[C@H](Cc3ccc(O)cc3)n3cc(C(N)[C@H](C)CC)nn3)CC2)n1` (stereo partly specified), the binding response (% of control) was 104% (inactive).
For the molecule `CC(=O)Nc1ccc(Oc2ccc3c(c2)C(=O)NC3=O)cc1`, the binding response (% of control) is 105% (inactive).
The value for `CC(C)CCC(C)NC(=O)c1ccc2nccnc2c1` (stereo unspecified) was 61% (inactive); that for `Cc1nc2ccccc2nc(C)c1=NOCc1ccc(Cl)cc1Cl` was 98% (inactive); that for `CCOC(=O)c1c(Cc2ccc(Cl)cc2)c[nH]c1C` was 136% (active).
The value for `COc1ccc(C(CNC(=O)COc2ccccc2OC)N2CCCCC2)cc1` (stereo unspecified) was 100% (inactive).
Turning to `O=C(NCc1ccccc1Cl)NC(=O)c1csc([N+](=O)[O-])c1`, the binding response (% of control) is 0% [inhibitor] (active).
Turning to `O=c1c2ccccc2c(-c2ccccc2)nn1Cc1ccccc1`, the binding response (% of control) is 134% (active).
As for `COc1ccc(S(=O)(=O)N(C)CC(=O)N2CCCC2)cc1`, the figure is 101% (inactive); as for `CC1(C(=O)O)CCC(C(=O)Nc2ccc(Cl)c(Cl)c2)C1(C)C` (stereo unspecified), 103% (inactive); as for `COc1ccc(C(=O)CCc2ccccc2O)c(OC)c1`, 97% (inactive).
For `CCc1nnc(NC(=O)c2c(O)c3c([nH]c2=O)CCCC3)s1`, the binding response (% of control) was 105% (inactive).
The value for `CCC1Oc2ccccc2N(CC(=O)NCCCN2CCN(CC)CC2)C1=O` (stereo unspecified) was 105% (inactive); that for `COc1ccc(S(=O)(=O)N2CCN(C(=O)N(C)C)C2C)cc1` (stereo unspecified) was 102% (inactive).
`O=C(CCc1nnc2ccc(NCCCN3CCCC3=O)nn12)NCc1ccccc1Cl`: the binding response (% of control) is 101% (inactive).
The value for `NS(=O)(=O)c1ccc(NC(=O)COC(=O)c2ccco2)cc1` was 98% (inactive); that for `COc1ccc(CNc2nc3c(c(=O)[nH]c(=O)n3C)n2Cc2ccccc2)cc1` was 104% (inactive).
Turning to `Cc1noc(C)c1S(=O)(=O)Nc1ccc(C(=O)O)cc1`, the binding response (% of control) was 98% (inactive).
As for `COc1ccc(C(=O)NC(=S)N2CCCCC2c2cccnc2)cc1OC` (stereo unspecified), the figure is 98% (inactive).
As for `C=CCn1c(P(C)(=O)O)nc2ccccc21`, the figure is 138% (active) and 103% (inactive); as for `O=C(CSc1nc(-c2ccccc2)cs1)Nc1cccc([N+](=O)[O-])c1`, 103% (inactive).
As to `COc1ccc(NCCc2ccccn2)cc1`, the binding response (% of control) is 108% (inactive).
As for `Cc1ccc(C(=O)N2CCC(n3nccc3NC(=O)Nc3cccc(F)c3)CC2)cn1`, the figure is 96% (inactive); as for `C=CCn1c(C(C)NC(=O)CC)nc2ccccc21` (stereo unspecified), 94% (inactive); as for `O=C(O)c1cc(Cl)c(Cl)cc1C(=O)Nc1cccc2ncccc12`, 128% (active).
The value for `Cc1ccc(CSc2nsc(C)c2C#N)cc1` was 103% (inactive).
Take `O=C(c1cnn(-c2ccc(Cl)cc2)c1)c1ccccc1O`: the binding response (% of control) was 129% (active).
The value for `Cc1cccc(OCCC(=O)Nc2ccccc2C(N)=O)c1` was 104% (inactive).
Regarding `Cc1cc(=O)[nH]c(SCc2cc(Cl)ccc2OC(F)F)n1`, the binding response (% of control) is 103% (inactive).
As for `CCOC(=O)CNC(=O)CSc1nnc(COc2ccc(Cl)cc2)n1CC`, the figure is 96% (inactive); as for `Fc1ccccc1/C=N/Nc1cc(N2CCCCC2)ncn1`, 105% (inactive).
Take `Nc1nc(SCc2cccc(Br)c2)n[nH]1`: the binding response (% of control) is 105% (inactive).
The value for `CC1CN(C(=O)c2cc(COc3c(F)cccc3F)on2)CCN1C` (stereo unspecified) was 100% (inactive); that for `CNC(=O)/C(=C\C=C\c1ccccc1)NC(=O)c1ccc([N+](=O)[O-])cc1` was 73% [inhibitor] (active).
On to `CCCCC(CC)CNCc1cccn1CCN1CCOCC1` (stereo unspecified), for which the binding response (% of control) is 100% (inactive).
On to `COc1ccccc1CN1CC(C(=O)NCCc2cn[nH]c2)CCC1=O` (stereo unspecified), for which the binding response (% of control) is 104% (inactive).
The value for `NS(=O)(=O)c1ccc2nc(NC(=O)C3=COCCO3)sc2c1` was 100% (inactive); that for `Cc1nc2nc3c(cn2n1)C(=O)CC(c1ccccc1)C3` (stereo unspecified) was 95% (inactive); that for `COc1ccc(NC(=O)Cn2nnc(C(=O)NCCc3ccc(OC)c(OC)c3)c2N)cc1` was 2% [inhibitor] (active).
The value for `C=CCN1CN(S(=O)(=O)c2ccc(OC)cc2)c2nc3ccccc3nc21` was 100% (inactive); that for `COc1cccc(CC2(CO)CCCN(Cc3ccc(OC(F)F)cc3)C2)c1` (stereo unspecified) was 109% (inactive); that for `COc1cc2cc(C(=O)N/N=C/c3cccc(OC)c3OC)[nH]c2cc1OC` was 94% (inactive).
As for `O=c1cc(N2CCCCC2)c(-c2ccccc2)nn1Cc1cccc(F)c1`, the figure is 157% (active); as for `CCCc1ccc(OCCNC(=O)c2ccco2)cc1`, 101% (inactive).
For `CCNc1ccc(C(=O)OCC(=O)N2c3ccccc3NC(=O)C2(C)C)cc1[N+](=O)[O-]`, the binding response (% of control) was 99% (inactive).
For the molecule `O=C(CSc1n[nH]c(=O)n1-c1ccccc1)Nc1ccccc1C(F)(F)F`, the binding response (% of control) is 102% (inactive).
The value for `CC1=NN(C(=O)CCCc2ccccc2)C(O)(C(F)(F)F)C1` (stereo unspecified) was 108% (inactive); that for `COc1cc2c(cc1OC)CN(C(=O)c1cc(S(=O)(=O)N3CCCCC3)ccc1Cl)CC2` was 101% (inactive).
Regarding `COc1ccc(CC(=O)Nc2ccc(C(=O)NC(C)(C)C)cc2)cc1`, the binding response (% of control) is 97% (inactive).
The value for `COc1cc(NC(=O)c2cccnc2SC)cc(OC)c1` was 110% (inactive); that for `CCc1ccc(-c2cc(C)no2)cc1S(=O)(=O)NCCc1ccc(S(N)(=O)=O)cc1` was 104% (inactive).
The value for `O=C(O)C1CCN(c2ccc([N+](=O)[O-])cc2[N+](=O)[O-])CC1` was 49% [inhibitor] (active); that for `CCOc1cc(NC(=S)NCc2ccco2)c(OCC)cc1NC(=O)c1ccco1` was 105% (inactive).
As for `Cc1ccc(CN(CC(=O)NC2CCCCC2)C(=O)c2csnn2)cc1`, the figure is 103% (inactive); as for `COc1cccc(NC(=S)NCCCN2CCOCC2)c1`, 140% (active).
For `O=S(=O)(c1ccccc1)N1CN(Cc2ccc(F)cc2)c2nc3ccccc3nc21`, the binding response (% of control) was 85% (inactive).
The value for `O=C(CSc1ccc(C(F)(F)F)cc1[N+](=O)[O-])NCCOc1ccccc1` was 94% (inactive).
`CCOC(=O)c1sc2nc(C)nc(SCC(N)=O)c2c1C`: the binding response (% of control) is 132% (active).
The value for `O=C(NCC1CC1)c1onc(CSc2ccccc2)c1C(=O)NCC1CC1` was 97% (inactive).
Take `CCOc1cccc(OCCCOc2cccc3cccnc23)c1`: the binding response (% of control) is 143% (active).
As for `COc1ccc(CCn2c(NN=C3CCCC3)nc3c2c(=O)[nH]c(=O)n3C)cc1`, the figure is 44% [inhibitor] (active); as for `Cc1cc(C)nc(NS(=O)(=O)c2ccc(N3C(=O)C4CCCCC4C3=O)cc2)n1` (stereo unspecified), 101% (inactive).
In the case of `COC(=O)c1cccc(N(CC(=O)NCC2CCCO2)C(=O)CCC(=O)Nc2cc(C)on2)c1` (stereo unspecified), the binding response (% of control) was 103% (inactive).
For `C=CCOC(=O)C1=C[C@H](c2ccc(Br)cc2)C[C@H](OCCCCO)O1`, the binding response (% of control) is 99% (inactive).
As for `Cc1ccc(N2CCN(C3=NC(=O)/C(=C\c4cccs4)S3)CC2)cc1`, the figure is 98% (inactive); as for `CCC(=O)Nc1nnc(S(=O)(=O)N2CCCc3ccccc32)s1`, 98% (inactive).
